Source: PubChem BioAssay (NCATS)
Several values for one entry are separate records, joined by “and”; a condition that tells them apart may be missing. Equal values may be shown once. Records with an inconclusive call do not appear. Values without a mark were called inactive. Activity calls are given as the source filed them. Calls follow the shape of the dose curve; as a rule, active = well fitted curve in the direction sought with a large enough effect; inconclusive = small, poorly fitted or top-dose-only effect, or another doubt; inactive = no such curve, though single readings can be large or run the other way. Where a SMILES comes first, the peptide text is derived from it. Bridges are numbered along the chain shown (N, C = ends). [ ]: non-standard residue; d: D form. The star is where a group is joined. X2 = CC[C@H](C)CCCCC(=O)*; Dab = NCC[C@H](N)C(=O)O

Assay: qHTS Assay for Identifying Gametocytocidal Compounds (AID 743244);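 as to max response: actives lower the fluorescent signal which means gametocytes are killed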
Conditions: P. falciparum 3D7 stage III-V gametocytes, alamarBlue, 72 h; max response: active compounds read low
Source text: Malaria cases and deaths have dropped 50% in 29 countries since 2000 due to the combined effects of long-lasting insecticidal bednets, indoor residual spraying, and artemisinin-based combination therapies (ACTs). This success has raised hopes for malaria eradication and consequently stimulated interest in developing new reagents that block gametocyte transmission such as novel and safe gametocytocidal drugs. However, previous drug development efforts have focused primarily on the asexual parasites that cause symptoms, but not malaria transmission. Consequently, patients can remain infectious for weeks after the clearance of asexual parasites and clinical symptoms. To be transmitted from person to person via a mosquito, the parasites must switch from asexual to sexual development and produce male and female gametocytes. Malaria gametocytes consist of five stages (I, II, III, IV and V). The late stage gametocytes (III, IV and V) are difficult to be cultured in vitro and the long lifespan of mature gametocytes allows them being transmitted from host to mosquitoes unless they are completely eliminated by gametocytocidal agents. To identify gametocytocidal compounds which are capable of killing late stage P. falciparum gametocytes, a high throughput gametocyte viability assay was employed. This assay uses oxidoreduction indicator, alamarBlue, as a general measure of metabolic activity of gametocytes. Within live cells, the nonfluorescent resazurin is reduced to resorufin, a bright red fluorescence dye. Fluorescence decreases upon treatment of gametocytocidal compounds. P. falciparum gametocyte (3D7 strain) was used in this study.
The 1536-well gametocycidal viability assay was based on the previous method of Tanaka et al. Stage III-V gametocytes were tested against three compound libraries, including 4265 compounds from NCGC pharmaceutical collection, 400 from Malaria Box library, and 550 from an internal collection of kinase inhibitors. Briefly, 2.5 ul/well incomplete medium was dispensed into each well of 1,536-well plates using the Multidrop Combi followed by 23 nl compound transferring using the NX-TR Pintool (WAKO Scientific Solutions, San Diego, CA). Then, 2.5 ul/well of gametocytes was dispensed with a seeding density of 20,000 cells/well using the Multidrop Combi. The assay plates were incubated for 72 h at 37C with 5% CO2. After addition of 5 ul/well of 2X AlamarBlue dye (Life Technologies, cat. no. DAL1100), the plates were incubated for 24 h at 37C with 5% CO2 and then were read in a fluorescence detection mode (Ex = 525 nm, Em = 598 nm) on a ViewLux plate reader (PerkinElmer).
% is scaled to controls: 0 for no effect and ±100 for the full control effect; potency is read from the fitted curve at half-maximal effect.

Structure (SMILES)	max response	Potency
CCCCCCCCCCCCCCCC(=O)OCCC1CCN(CCCN2c3ccccc3Sc3ccc(S(=O)(=O)N(C)C)cc32)CC1	-11.1%	
C=CCNC1=C2C[C@@H](C)C[C@H](OC)[C@H](O)[C@@H](C)/C=C(\C)[C@H](OC(N)=O)[C@@H](OC)/C=C\C=C(/C)C(=O)NC(=CC1=O)C2=O		2.82 µM (active)
CCC[C@@]1(CCc2ccccc2)CC(O)=C([C@H](CC)c2cccc(NS(=O)(=O)c3ccc(C(F)(F)F)cn3)c2)C(=O)O1	14.3%	
CCN(CC)c1ccc(C(=C2C=CC(=[N+](CC)CC)C=C2)c2ccccc2)cc1		11.2 µM (active)
CC(=O)O[C@H]1CC[C@@]2(C)C(=CC[C@@H]3[C@@H]2CC[C@]2(C)C(c4cccnc4)=CC[C@@H]32)C1	-2.25%	
NCCCC(=O)O	8.69% and -6.82%	
CN(C(=O)CO)c1c(I)c(C(=O)NCC(O)CO)c(I)c(C(=O)NCC(O)CO)c1I (stereo not given)	-2.64%	
COc1ccc(CCNCC(O)COc2cccc(C)c2)cc1OC (stereo not given)	11.3%	
COC(=O)C1=C(C)NC(C)=C(C(=O)O[C@H]2CCN(Cc3ccccc3)C2)[C@H]1c1cccc([N+](=O)[O-])c1	22.4%	
CCC(C)(C)OC(=O)N[C@@H](Cc1c[nH]c2ccccc12)C(=O)N[C@@H](CCSC)C(=O)N[C@@H](CC(=O)O)C(=O)N[C@@H](Cc1ccccc1)C(N)=O	-0.189%	
CCN(CC)c1ccc(N=Nc2ccc(S(=O)(=O)N(C)C)cc2)c(S(=O)(=O)NCC[n+]2ccccc2)c1	1.66%	
CS(=O)(=O)OCCCNCCCOS(C)(=O)=O	-15.1%	
C[C@]12CC[C@@H]3c4ccc(OS(=O)(=O)O)cc4CC[C@H]3[C@@H]1CCC2=O	-15.6%	
CC(=O)OCC(=O)[C@@]1(O)[C@H](C)C[C@H]2[C@@H]3C[C@H](F)C4=CC(=O)C=C[C@]4(C)[C@H]3[C@@H](O)C[C@@]21C	-15.2%	
CCCC(=O)N1CCCN(c2nc(N)c3cc(OC)c(OC)cc3n2)CC1	16.2%	
CCOC(=O)Nc1ccc2c(c1)N(C(=O)CN(C)C)c1ccccc1CC2	6.79%	
CCCN(CC)C(CC)C(=O)Nc1c(C)cccc1C (stereo not given)	0.657%	
OCC(O)COc1ccc(Cl)cc1 (stereo not given)	3.94%	
COc1cc([C@@H]2c3cc4c(cc3C(O[C@@H]3O[C@@H]5COC(c6cccs6)O[C@H]5[C@H](O)[C@H]3O)C3COC(=O)[C@@H]32)OCO4)cc(OC)c1O (stereo not given in full)	-13.4%	
CCN1CCCC1CNC(=O)c1cc(S(=O)(=O)CC)ccc1OC (stereo not given)	-5.69% and 12.8%	

Structure (SMILES)	max response	Potency
COc1ccc(C(=O)Nc2ccccc2CCC2CCCCN2C)cc1 (stereo not given)	14.2%	
CCCCOC(=O)C(=O)Nc1cccc(-c2nn[nH]n2)c1	31.5%	
CC(CN(C)C)CN1c2ccccc2S(=O)(=O)c2ccccc21 (stereo not given)	-15.2%	
C[C@H](/C=C/[C@H](C)C(C)(C)O)[C@H]1CC[C@H]2/C(=C/C=C3C[C@@H](O)C[C@H](O)C3)CCC[C@]12C	11.6%	
CCC(=O)O	-11.8%	
CCCCCCCCCCCCCCCCCC(=O)OCCO	-0.219%	
CC(=O)N[C@@H](C=O)[C@H](O)[C@H](O)[C@@H](O)CO	-5.02% and 7.73%	
CC[C@H](C)CCCCC(=O)N[C@@H](CCN)C(=O)N[C@H](C(=O)N[C@@H](CCN)C(=O)N[C@H]1CCNC(=O)[C@H]([C@@H](C)O)NC(=O)[C@H](CCN)NC(=O)[C@H](CCN)NC(=O)[C@H](CC(C)C)NC(=O)[C@@H](CC(C)C)NC(=O)[C@H](CCN)NC1=O)[C@@H](C)O (X2-[Dab]T[Dab][Dab][Dab][dL]L[Dab][Dab]T; lactam 4-C)	13.6%	
CCCCCCCCCC(=O)O	10.1%	
O=C1O[C@H]2[C@H](O)[C@@H]1OC(O)[C@H]2O (stereo not given in full)	-4.25%	
NNc1nnc(Cc2ccncc2)c2ccccc12	1.86%	
CSCC[C@H](NC(=O)[C@H](Cc1ccc(OS(=O)(=O)O)cc1)NC(=O)[C@@H](N)CC(=O)O)C(=O)NCC(=O)N[C@@H](Cc1c[nH]c2ccccc12)C(=O)N[C@@H](CCSC)C(=O)N[C@@H](CC(=O)O)C(=O)N[C@@H](Cc1ccccc1)C(N)=O	-12.2% and 15%	
CCCCCCCCCCCCCCCC(=O)OC[C@@H](COP(=O)([O-])OCC[N+](C)(C)C)OC(=O)CCCCCCCCCCCCCCC	1.44%	
COc1cc(C[C@@H]2NCCc3cc(O)c(O)cc32)cc(OC)c1OC	-17.1%	
CCC(c1ccccc1)c1noc(CCN(CC)CC)n1 (stereo not given)	15%	
CN=C(NC)NCc1ccccc1	13.1%	
CC#CCC(C)[C@H](O)/C=C/[C@@H]1[C@H]2c3cccc(CCCC(=O)O)c3O[C@H]2C[C@H]1O (stereo not given in full)	6.65%	
O=P(O)(O)OC(CO)CO	10.5%	
CC1(C)C2CC[C@]3(C)[C@H](C(=O)C=C4[C@@H]5C[C@@](C)(C(=O)O)CC[C@]5(C)CC[C@]43C)[C@@]2(C)CC[C@@H]1O[C@H]1O[C@H](C(=O)O)[C@@H](O)[C@H](O)[C@H]1O[C@@H]1O[C@H](C(=O)O)[C@@H](O)[C@H](O)[C@H]1O (stereo not given in full)	-0.804%	
O=S(O)CNc1ccc(S(=O)(=O)c2ccc(NCS(=O)O)cc2)cc1	-0.921%	
